Source: PubChem BioAssay
Cycloheximide cs: Cycloheximide Counterscreen for Small Molecule Inhibitors of Shiga Toxin; cell reporter, cycloheximide protein synthesis inhibition counterscreen; max response, %; hit rate 12% among 300,000; AID 2314, 2010; in the data active = max response mostly above about 13%, no sharp cut-off; inactive = mostly below about 14%; also: read at 38.3 µM for the half of the compounds with a filed dose
FMDV antiviral: High Throughput Screening for Foot and Mouth Disease Virus Antivirals; FMDV antiviral cell-based qHTS; Potency, µM (top dose mostly 57.9 µM), usual class: inhibitors; hit rate 1.2% among 410,000; calls by dose curve; tested in HEK293T cells; also: read-out not given here; nearly all actives have a fitted effect of over 45% in size
Shiga toxin inh: A qHTS for Small Molecule Inhibitors of Shiga Toxin; Vero cells, Shiga toxin protein synthesis inhibition reporter; inhibition, % at 38.7 µM; hit rate 9.2% among 290,000; AID 2315, 2010; in the data active = inhibition mostly above about 28%, no sharp cut-off; inactive = mostly below about 43%
Sm TGR block: qHTS Assay for the Inhibitors of Schistosoma Mansoni Peroxiredoxins; hit rate 3% among 360,000; purified TGR, DTNB reduction, TNB absorbance 405 nm; AID 485364, 2010; Potency, µM (doses to about 114 µM), actives largely listed as inhibitors; Schistosoma mansoni thioredoxin glutathione reductase (TGR), Q962Y6; active = well fitted inhibition curve with a large enough effect; inconclusive = small, poorly fitted or top-dose-only effect; inactive = no such curve, though single readings can be large or run the other way; also: nearly all actives have a fitted effect of over 60% in size
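Kinetic colorimetric format: TGR-catalysed, NADPH-driven DTNB reduction monitored via TNB absorbance. Enzyme dispensed at 20 nM; compound exposure 15 min at room temperature before reaction start.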
Numbers stand for hits; n = inactive; u = inconclusive; x = no result given. Rows were chosen to be rich in hits. Some 12% of all compounds tested hit in one or more screens of this group.

SMILES | Cycloheximide cs | FMDV antiviral | Shiga toxin inh | Sm TGR block
CCCCOc1ccc2c(c1)/C(=C(\C(Cl)=C(Cl)Cl)[N+](=O)[O-])N2 | n | n | n | n
COc1cc(NC(=O)C2=C(N3CCOCC3)/C(=C\c3ccc(Br)cc3)CC2)cc(OC)c1OC | n | u | n | n
O=C(OCC(=O)N1CCOCC1)c1ccc(F)cc1Cl | 35 | n | 51 | n
CCOC(=O)/C(=C\c1ccccc1)C(=O)c1cc(C(C)=O)c(Nc2ccccc2)s1 | n | 14.1µM | n | n
NC(=O)C1CCN(C(=O)CSc2nc3ccccc3s2)CC1 | n | n | n | n
Cc1ccc(Oc2ccc(NC(=O)CCC(=O)OCC(=O)c3cccs3)cc2)cc1C | 17 | n | n | n
O=C(NN1C(=O)/C(=C/C=C/c2ccccc2)SC1=S)c1ccncc1 | n | n | n | n
CCN(c1ccccc1)c1nnc(NC(=O)Nc2ccc(C)cc2)s1 | x | n | x | n
N#CC1CC(c2ccccc2)=NN1c1ccccc1[N+](=O)[O-] (configuration not stated) | 48.4 | n | 113.3 | n
O=C(C1CCC1)N1CCN(Cc2ccccc2)CC1 | n | n | n | n
CC(C)=CCOc1ccc2ccc(=O)oc2c1 | 21 | n | 35 | n
CC(C)CN1C(=O)c2ccc(C(=O)Nc3ccncc3)cc2C1=O | n | 13µM | n | n
CC(Cl)C(=O)NNc1cccc(Cl)n1 (configuration not stated) | n | n | n | 13µM
c1ccc(NC2=Nc3cccc4cccc2c34)cc1 | 21 | n | n | n
COc1cccc(Cn2c(=O)n(CC3CCC(C(=O)N4CCCCC4)CC3)c(=O)c3sccc32)c1 (configuration not stated) | x | u | x | n
Cc1noc(NS(=O)(=O)c2ccc(N/C=C\C(=O)c3ccc(F)cc3)cc2)c1C | 61 | n | 90 | n
CCN(CC)c1ccc(NC(=O)CN2C(=O)c3cccnc3Oc3ccccc32)c(C)c1 | x | n | x | n
O=C(N/N=C/c1ccccc1)c1ccc(-c2ccccc2)cc1 | n | n | x | n
CC[C@@H](C)[C@H](NC(=O)OC(C)(C)C)c1nnc(S(=O)(=O)Cc2cc(C)ccc2C)o1 | 18 | n | n | 2.8µM
O=C(Nc1ccc(Cl)c(S(=O)(=O)N2CCCCC2)c1)c1cccnc1 | x | n | x | n
CCOCCCNC(=O)N1CCN(S(=O)(=O)c2ccc3c(ccn3C)c2)CC1 | x | n | x | n
O=C(NCCc1cccs1)c1cccs1 | 50 | n | 91 | n
COc1ccccc1S(=O)(=O)Cc1ccc(C(=O)N2CCN(c3cc(Cl)ccc3C)CC2)o1 | x | u | x | n
COc1ccc(Nc2cc(O)c3ncccc3c2)cc1 | x | x | x | n
COc1ccc(NC(=O)C2Cc3c(-c4ccncc4)ccnc3O2)cc1OC (configuration not stated) | x | n | x | x
SMILES | Cycloheximide cs | FMDV antiviral | Shiga toxin inh | Sm TGR block
COc1ccc(OC)c2sc(NC(=O)C3=COCCO3)nc12 | n | n | n | n
CCn1ccc(C(=O)Nc2sc3c(c2C(=O)OC)CCC3)n1 | n | n | n | u
Cn1cccc1-c1cc(C(=O)N/N=C/c2cccc(O)c2)[nH]n1 | 30 | n | 56 | u
Oc1ccc(/C=N/NC(=S)NCC2CCCO2)cc1 (configuration not stated) | n | n | n | n
COC(=O)c1c[nH]c2c1-c1cc(C(=O)OCc3ccccc3)n(S(=O)(=O)c3ccc(C)cc3)c1C(=O)C2=O | x | 7.9µM | x | x
CN(C)c1ccc(CNC(=O)C2CCCN(S(=O)(=O)c3ccc4c(c3)oc(=O)n4C)C2)cc1 (configuration not stated) | x | n | x | n
CN(C)c1ccc(NC(=O)N2CCOCC2)cc1 | 39 | n | 72 | n
Cc1ccccc1CNC(=O)c1cnc2sc(N3CCC(C)CC3)nn2c1=O | x | n | x | n
Cc1ccc2c(c1)c1c(c(=O)n(-c3ccccc3)c(=O)n1CC(=O)NCCC1=CCCCC1)n2C | x | n | x | n
Cc1ccc(-c2csc(C(C#N)=C3CCCC3)n2)cc1 | 24.6 | n | 73.6 | n
CN(C)C(=O)CSc1nnc(-c2ccncc2)n1Cc1ccco1 | n | n | n | n
Clc1cccc(C2CCN(Cc3nc(COc4ccccc4)no3)C2)c1 (configuration not stated) | n | n | n | 35.5µM
O=[N+]([O-])CC(=Nc1ccc(F)cc1)N/N=C\c1oc(O)c2ccccc12 | n | x | n | 11µM
COc1cc(NC(=O)Nc2cc(C)on2)cc(OC)c1OC | n | n | n | n
O=C(Nc1nnc(-c2ccc(Cl)cc2)o1)Nc1ccccc1F | n | n | 34 | n
Cc1ccc(-c2c3c(=O)n(C)c(=O)n(C)c3c3n2-c2ccccc2NC3c2ccc(C)cc2O)cc1 (configuration not stated) | x | n | x | n
O=c1c2ccccc2nc2c3ccccc3cnn12 | 40 | n | 78 | n
COc1ccc(CNC(=O)CCCn2c(=O)c3cccn3c3ccc(F)cc32)cc1OC | x | u | x | n
Cc1c(/C=N/NC(=O)c2cccs2)c2ccccc2n1Cc1ccccc1Cl | 23 | n | 30 | n
CCCCNC(=O)CN1CCN(c2ccc(NC(=O)c3ccc(OC)cc3)cc2C(=O)O)CC1 | x | n | x | n
COCC1CCN(C(=O)c2cc(COc3cc(C)c(Cl)c(C)c3)on2)C1 (configuration not stated) | 72 | n | 45 | n
CC(c1ccco1)N(C(=O)c1ccccc1NS(=O)(=O)c1ccc(Cl)c([N+](=O)[O-])c1)c1ccccn1 (configuration not stated) | n | n | 39 | u
COc1cc(OC)cc(-n2nnc(-c3nc(-c4ccccc4Cl)no3)c2N)c1 | x | n | x | n
CN(CCC#N)C(=O)c1cc2c(s1)-c1ccccc1SC2 | 52 | n | 81 | n
Cc1sc(NC(=O)c2ccco2)c(C(c2cccnc2)N2CCC(C)CC2)c1C (configuration not stated) | n | 18µM | n | 18µM
SMILES | Cycloheximide cs | FMDV antiviral | Shiga toxin inh | Sm TGR block
O=[N+]([O-])c1ccc(N/N=C/c2cccc(O)c2O)c(S(=O)(=O)N2CCOCC2)c1 | n | u | n | x
COc1cc(C(=O)Nc2cccc(C)n2)ccc1OCC(=O)N1CCOCC1 | x | n | x | n
Cc1nn(-c2nc3ccccc3[nH]2)c(N)c1-c1ccccc1 | 42 | n | 67 | n
O=C(NCc1ccc(F)cc1F)c1cc(COc2c(F)cccc2F)on1 | n | n | n | n
CC(=O)Nc1ccc(/C=C/C(=O)c2ccc3c(c2)OCCO3)cc1 | 23 | n | 45 | n
CCn1nc(C)c(CN2Cc3ccccc3OC(c3ccccc3OC)C2)c1C (configuration not stated) | x | n | x | x
Cc1cc(C(=O)COC(=O)c2ccncc2)c(C)n1Cc1ccco1 | 44 | n | 116 | n
CN(C)c1ccc(/C=N/NC(=O)c2ccc3nc[nH]c3c2)cc1 | 15.8 | n | 22.0 | n
